Unmarked numbers belong to inactive results. For some of these results: Potency and affinity values are given separately. Activity calls are given as the source filed them. Unless noted, the rule behind the calls is not given here.

Results on 20 compounds are retold here after PubChem BioAssay.

A short description of assay [1]: antimalarial activity against Dd2 strain (AID 2302;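 active = growth inhibition above 50% at the single 2 µM test dose, taken to imply half-maximal potency below 2 µM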;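 note: 0% = DMSO untreated growth and 100% = chloroquine plus artemisinin killed control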). Particulars: P. falciparum Dd2 in RBCs, LDH growth readout, 72 h; at 2 µM; hits give high values.
Assay [2] in a line: human hepatoma cell viability loss – ATP luminescence, cytotoxicity control for P. falciparum antimalarial project, primary screen (AID 2303;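 active = inhibition above 50%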;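 note: 0% = DMSO wells and 100% = digitonin-killed cells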). Particulars: HepG2 viability, 24-48 h, at 10 µM, hits give high values.
The target in assay [3] is L-lactate dehydrogenase (Plasmodium falciparum (isolate CDC / Honduras)) (UniProt Q27743). Nature of the assay: PfLDH activity inhibition – cell lysate, 3D7 strain, counter-screen for P. falciparum growth inhibition project (AID 2304).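 Note: 0% = vehicle and 100% = reference inhibitor.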 To be noted: P. falciparum 3D7 crude extract, LDH APAD/NBT absorbance; at 2 µM; hits give high values.
Assay [4] in a line: inhibition of 3D7 malaria parasite growth – strain 3D7 (AID 2306).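 Note: 0% = DMSO wells and 100% = chloroquine plus artemisinin control wells.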 Particulars: P. falciparum 3D7 erythrocytic growth, LDH absorbance, 72 h; at 2 µM; hits give high values.
Assay [5] concerns the target Calcium-dependent protein kinase 1 (Plasmodium falciparum (isolate 3D7)) (UniProt P62344). Nature of the assay: PfCDPK1 kinase inhibitors, biochemical, TCAMS library (AID 1159585; cut-off not given, nearly all actives have IC50 up to about 0.98 µM;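 note: inhibitors leave more ATP so luminescence rises with inhibition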). Particulars: recombinant PfCDPK1, Kinase-Glo ATP depletion luminescence. (In Kinase-Glo more light means more ATP remaining.)
The target in assay [6] is Plasmodium falciparum protein kinase 6 (PK6, PF3D7_1337100) (UniProt Q8IDW1). As to the kind of experiment: PfPK6 kinase inhibitors, biochemical, TCAMS library (AID 1159586). Particulars: recombinant PfPK6, Kinase-Glo ATP depletion luminescence.
The target in assay [7] is Protein kinase 7 (PK7), Plasmodium falciparum 3D7 (PF3D7_0213400) (UniProt Q7YTF7). Nature of the assay: inhibition of Plasmodium PK7 catalytic activity – biochemical, TCAMS antimalarial set, Kinase-Glo luminescence (AID 1159587). Particulars: recombinant PfPK7, Kinase-Glo ATP depletion luminescence.
The target of assay [8] is Calcium-dependent protein kinase 4 (Plasmodium falciparum (isolate 3D7)) (UniProt Q8IBS5). Nature of the assay: PfCDPK4 kinase inhibitors, biochemical, TCAMS library (AID 1159588; cut-off not given, nearly all actives have IC50 up to about 0.91 µM). Particulars: recombinant PfCDPK4, Kinase-Glo ATP depletion luminescence.
Chain of Calcium-dependent protein kinase 4 (Plasmodium falciparum (isolate 3D7)) (Q8IBS5 whole entry, looked up): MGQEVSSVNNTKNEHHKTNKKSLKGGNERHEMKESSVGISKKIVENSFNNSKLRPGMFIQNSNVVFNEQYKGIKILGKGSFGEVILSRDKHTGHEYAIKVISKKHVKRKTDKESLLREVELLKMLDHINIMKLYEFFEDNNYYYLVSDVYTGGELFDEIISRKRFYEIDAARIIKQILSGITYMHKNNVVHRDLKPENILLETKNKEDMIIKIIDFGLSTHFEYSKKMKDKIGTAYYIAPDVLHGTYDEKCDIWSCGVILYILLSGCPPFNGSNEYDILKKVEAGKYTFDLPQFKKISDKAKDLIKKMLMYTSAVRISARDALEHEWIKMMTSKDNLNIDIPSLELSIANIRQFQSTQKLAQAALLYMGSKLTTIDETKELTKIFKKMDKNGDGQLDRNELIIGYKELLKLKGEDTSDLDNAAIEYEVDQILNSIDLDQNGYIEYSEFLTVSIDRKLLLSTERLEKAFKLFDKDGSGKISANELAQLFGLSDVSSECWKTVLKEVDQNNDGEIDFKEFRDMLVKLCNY

Chain of Calcium-dependent protein kinase 1 (Plasmodium falciparum (isolate 3D7)) (P62344 whole entry, looked up): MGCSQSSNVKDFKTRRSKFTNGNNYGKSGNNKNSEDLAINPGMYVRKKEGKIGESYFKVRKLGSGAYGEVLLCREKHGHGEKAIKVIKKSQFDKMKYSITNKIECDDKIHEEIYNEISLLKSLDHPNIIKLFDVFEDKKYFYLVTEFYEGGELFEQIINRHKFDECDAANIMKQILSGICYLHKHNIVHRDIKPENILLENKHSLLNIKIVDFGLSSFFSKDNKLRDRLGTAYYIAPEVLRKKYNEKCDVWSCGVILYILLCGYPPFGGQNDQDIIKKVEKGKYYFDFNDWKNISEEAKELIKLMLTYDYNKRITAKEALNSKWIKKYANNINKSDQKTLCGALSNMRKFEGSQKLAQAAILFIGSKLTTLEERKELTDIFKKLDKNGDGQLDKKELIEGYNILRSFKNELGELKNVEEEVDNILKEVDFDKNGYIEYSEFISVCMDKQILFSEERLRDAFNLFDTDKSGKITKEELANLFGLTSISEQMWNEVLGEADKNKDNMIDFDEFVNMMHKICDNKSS
Chain of L-lactate dehydrogenase (Plasmodium falciparum (isolate CDC / Honduras)) (Q27743 whole entry, looked up): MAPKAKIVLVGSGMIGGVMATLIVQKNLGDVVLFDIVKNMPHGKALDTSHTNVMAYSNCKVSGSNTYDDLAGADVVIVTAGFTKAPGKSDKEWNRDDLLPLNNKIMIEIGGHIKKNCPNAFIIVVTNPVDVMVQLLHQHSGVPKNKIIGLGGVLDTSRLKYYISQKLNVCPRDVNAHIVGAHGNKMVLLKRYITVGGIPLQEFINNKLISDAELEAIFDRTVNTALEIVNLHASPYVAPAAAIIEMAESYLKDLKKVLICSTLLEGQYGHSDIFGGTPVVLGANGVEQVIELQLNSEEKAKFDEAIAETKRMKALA
Chain of Plasmodium falciparum protein kinase 6 (PK6, PF3D7_1337100) (Q8IDW1 1-305): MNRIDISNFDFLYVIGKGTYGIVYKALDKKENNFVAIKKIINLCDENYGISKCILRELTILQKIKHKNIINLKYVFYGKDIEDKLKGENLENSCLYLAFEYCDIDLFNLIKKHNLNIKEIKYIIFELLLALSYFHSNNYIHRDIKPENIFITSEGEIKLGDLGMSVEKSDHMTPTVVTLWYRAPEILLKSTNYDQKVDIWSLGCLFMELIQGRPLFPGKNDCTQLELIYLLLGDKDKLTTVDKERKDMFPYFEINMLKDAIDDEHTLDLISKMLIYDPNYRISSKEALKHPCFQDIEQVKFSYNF
Chain of Protein kinase 7 (PK7), Plasmodium falciparum 3D7 (PF3D7_0213400) (Q7YTF7 1-343): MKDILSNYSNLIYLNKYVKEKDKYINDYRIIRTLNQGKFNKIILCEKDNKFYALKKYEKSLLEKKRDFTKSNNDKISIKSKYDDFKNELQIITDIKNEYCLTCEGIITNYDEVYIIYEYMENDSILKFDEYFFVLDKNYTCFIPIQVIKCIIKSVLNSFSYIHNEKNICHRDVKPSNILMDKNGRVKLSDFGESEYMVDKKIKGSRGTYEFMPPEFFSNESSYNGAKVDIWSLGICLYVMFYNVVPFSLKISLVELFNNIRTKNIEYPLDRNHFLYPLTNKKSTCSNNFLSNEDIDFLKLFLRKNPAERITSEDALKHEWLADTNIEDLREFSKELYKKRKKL

Broadly, the inhibition is the change of the read-out against control, counted positive when it falls. For the compound `Clc1ccc(Cn2nc(Br)nc2Br)c(Cl)c1`, the growth inhibition in assay [1] and in assay [4] was 96% (active) throughout. In addition, the values for the inhibition in assay [2] and in assay [3] were 4% and 2%, respectively. The outcome in assay [5], in assay [6], in assay [7] and in assay [8] was inactive.
With `CCc1sc(CN(CCCNc2cc(=O)c3ccccc3[nH]2)Cc2sc(CC)c(Br)c2-c2ccsc2)c(-c2ccsc2)c1Br`, the growth inhibition in assay [1] was 98% (active); in assay [4] it was 99% (active). In addition, the inhibition in assay [2] was 10%; in assay [3] it was 0%. The result in assay [5], in assay [6], in assay [7] and in assay [8] was inactive.
Take `CC1CN(Cc2cccc(F)c2)CCN1c1ccc(NC(=O)c2ccc(F)cc2)cc1` (stereo not given): the figures for the growth inhibition in assay [1] and in assay [4] were 92% (active) and 96% (active), respectively. Moreover, the inhibition in assay [2] and in assay [3] was -2% each time. Also, the result in assay [5], in assay [6], in assay [7] and in assay [8] was inactive.
Turning to `C=CCOC(=O)N1CCC(CNCc2ccc(-c3cccc(-c4nc5ccccc5[nH]4)c3)cc2)C1` (stereo not given), the growth inhibition in assay [1] is 50% (active); in assay [4] it was 100% (active). Further, the inhibition was 39% in assay [2] and 2% in assay [3]. Besides, the result in assay [5], in assay [6], in assay [7] and in assay [8] was inactive.
In the case of `C[C@@H](CC1CCCCC1)OC(=O)N(C)[C@H]1CCN(C#N)C1`, the growth inhibition was 62% (active) in assay [1] and 84% (active) in assay [4]. In addition, the inhibition was 4% in assay [2] and -6% in assay [3]. Also, the result in assay [5], in assay [6], in assay [7] and in assay [8] was inactive.
On to `Cc1cccc(C)c1CNc1ccnc2ccccc12`, for which the results for the growth inhibition in assay [1] and in assay [4] were 10% and 92% (active), respectively. Further, the values for the inhibition in assay [2] and in assay [3] were 59% (active) and -1%, respectively. Further, the outcome in assay [5], in assay [6], in assay [7] and in assay [8] was inactive.
For `O=C(/C=C/c1ccc(Cl)c(Cl)c1)NC1CCC(CN2CCC(Cc3cc4ccccc4[nH]3)CC2)CC1` (stereo not given), the growth inhibition in assay [1] is 74% (active); in assay [4], 100% (active). In addition, the results for the inhibition in assay [2] and in assay [3] were 99% (active) and -8%, respectively. The outcome in assay [5], in assay [6], in assay [7] and in assay [8] was inactive.
As for `NC1CCN(Cc2ccc(-c3cccc(-c4nc5ccc(F)cc5[nH]4)c3)cc2)C1` (stereo not given), the growth inhibition was 16% in assay [1] and 100% (active) in assay [4]. The figures for the inhibition in assay [2] and in assay [3] were 47% and 3%, respectively. The result in assay [5], in assay [6], in assay [7] and in assay [8] was inactive.
On to `CCCCCCNC(=O)c1nn(CCN2CCC(N3CCCC3)CC2)cc1-c1ccc(Cl)c(Cl)c1`, for which the growth inhibition was 33% in assay [1] and 101% (active) in assay [4]. Further, the values for the inhibition in assay [2] and in assay [3] were 31% and -2%, respectively. The result in assay [5], in assay [6], in assay [7] and in assay [8] was inactive.
With `Oc1ccc2[nH]c(-c3ccc(OC(F)(F)F)cc3)nc2c1CNC1CCCC1`, the growth inhibition in assay [1] was 97% (active); in assay [4], 99% (active). Moreover, the inhibition in assay [2] was 32%; in assay [3], 0%. Besides, the result in assay [5], in assay [6], in assay [7] and in assay [8] was inactive.
In the case of `O=C(c1cc(C(=O)Nc2ccc(F)cc2)c(=O)n(-c2ccc(F)cc2)c1)c1cc(Cl)ccc1O`, the growth inhibition in assay [1] is 98% (active); in assay [4], 101% (active). The inhibition was 13% in assay [2] and -4% in assay [3]. For the same compound, the result in assay [5], in assay [6], in assay [7] and in assay [8] was inactive.
On to `O=C(Nc1ccc(Br)c(Cl)c1)c1cc([N+](=O)[O-])cc2cn[nH]c12`, for which the growth inhibition in assay [1] was 63% (active); in assay [4], 99% (active). For the same compound, the inhibition in assay [2] is 49%; in assay [3], -1%. The outcome in assay [5], in assay [6], in assay [7] and in assay [8] was inactive.
For `N#Cc1ccc2c(c1)CCN(CCC1CCC(NC(=O)c3cc4cccc(Cl)c4[nH]3)CC1)CC2` (stereo not given), the growth inhibition in assay [1] was 78% (active); in assay [4], 99% (active). The inhibition in assay [2] is 34%; in assay [3], 0%. Further, the result in assay [5], in assay [6], in assay [7] and in assay [8] was inactive.
For the compound `COc1ccc2ncc(F)c(CCN3C[C@H](CNCc4ccc(F)cc4)[C@H](O)C3)c2n1`, the growth inhibition in assay [1] was 21%; in assay [4] it was 93% (active). For the same compound, the inhibition was 38% in assay [2] and -1% in assay [3]. Also, the outcome in assay [5], in assay [6], in assay [7] and in assay [8] was inactive.
As to `OCC1CCN(Cc2ccc(-c3cccc(-c4nc5ccc(C(F)(F)F)cc5[nH]4)c3)cc2)CC1`, the growth inhibition in assay [1] was 73% (active); in assay [4], 99% (active). For the same compound, the inhibition in assay [2] was 19%; in assay [3] it was -4%. Moreover, the outcome in assay [5], in assay [6], in assay [7] and in assay [8] was inactive.
As to `CC(=O)N[C@@H]1c2cc(C(C)=O)ccc2OC(C)(C)[C@@H]1O`, the values for the growth inhibition in assay [1] and in assay [4] were 3% and 97% (active), respectively. Moreover, the inhibition is 15% in assay [2] and -3% in assay [3]. The result in assay [5], in assay [6], in assay [7] and in assay [8] was inactive.
`CS(=O)(=O)NCCCNCc1cccc(-c2ccc(-c3nc4ccc(C(F)(F)F)cc4[nH]3)s2)c1`: the growth inhibition was 51% (active) in assay [1] and 100% (active) in assay [4]. For the same compound, the values for the inhibition in assay [2] and in assay [3] were 11% and -8%, respectively. Besides, the outcome in assay [5], in assay [6], in assay [7] and in assay [8] was inactive.
On to `CCc1cn(C)c2c(N3CCCC3=O)cc(C(=O)N[C@@H](Cc3ccccc3)[C@H](O)CNC(C)(C)c3cccc(C(F)(F)F)c3)cc12`, for which the growth inhibition in assay [1] and in assay [4] was 97% (active) throughout. The inhibition in assay [2] was 22%; in assay [3], 0%. The outcome in assay [5], in assay [6], in assay [7] and in assay [8] was inactive.
On to `N=C1c2ccccc2CN1CC(=O)c1ccc(Cl)c(Cl)c1`, for which the growth inhibition was 16% in assay [1] and 98% (active) in assay [4]. Also, the inhibition in assay [2] was 1%; in assay [3], 0%. The outcome in assay [5], in assay [6], in assay [7] and in assay [8] was inactive.
Regarding `COc1cccc(C(=O)NC(c2ccccc2OC)c2cc(Cl)c3cccnc3c2O)c1` (stereo not given), the growth inhibition in assay [1] was 36%; in assay [4] it was 91% (active). Further, the figures for the inhibition in assay [2] and in assay [3] were 58% (active) and 4%, respectively. Moreover, the result in assay [5], in assay [6], in assay [7] and in assay [8] was inactive.
